Test [1] is described as follows: qHTS assay to identify small molecule agonists of the sonic hedgehog signaling (Shh) pathway (AID 1259368; calls by dose curve;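 further: NIH/3T3-derived 3T3Gli1-Luc cells carrying a stable Gli1-driven firefly luciferase reporter; series mostly up to about 92 µM; nearly all actives have a fitted effect of over 15% in size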). The essentials: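 Cells of a mouse NIH/3T3 clone stably expressing luciferase under the Gli1 transcriptional response element are exposed to test chemicals for 24 hr at 37 C. Pathway activation is detected as a rise in luminescence.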
In general terms: qHTS replaces the single test concentration by a dilution series.

In test [2] the target is Estrogen receptor beta (Homo sapiens) (UniProt Q92731). In words: qHTS assay to identify small molecule agonists of the estrogen receptor beta (ER-beta) signaling pathway (AID 1259377; active means well fitted activation curve with a large enough effect in the signal ratio in the repeat runs, not every such curve was filed as active; the % refers to the signal ratio). Summed up:
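ER-beta-UAS-bla HEK293T cells in medium with 2% charcoal-stripped FBS were exposed to compounds for 16 h at 37C. Beta-lactamase reporter activity was read as fluorescence after 2 h with LiveBLAzer B/G FRET substrate at room temperature.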

Test [3] shares this target. The test is described as follows: qHTS assay to identify small molecule antagonists of the estrogen receptor beta (ER-beta) signaling pathway (AID 1259378; active means well fitted inhibition curve with a large enough effect in the signal ratio in the repeat runs, not every such curve was filed as active; the % refers to the signal ratio). Summed up: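 ER-beta-UAS-bla HEK293T cells in 2% charcoal-stripped FBS medium treated with compound plus 1nM final 17-beta-estradiol for 16 hr at 37C. Beta-lactamase reporter read by FRET substrate fluorescence after 2 hours at room temperature.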

A short description of test [4]: qHTS assay to identify small molecule agonists of the androgen receptor (AR) signaling pathway in the presence of an antagonist - cell viability counter screen (AID 1259379).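 Further: MDA-kb2 human breast cancer cells carrying an MMTV luciferase reporter; series mostly up to about 92 µM; nearly all actives have a fitted effect of over 25% in size.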 Summed up: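 Cytotoxicity is assessed by CellTiter-Fluor in MDA-kb2 cells carrying an MMTV-driven luciferase reporter. Cells receive 3.0uM nilutamide plus compounds at 15 concentrations and incubate 16 hr at 37C without CO2 before fluorescence reading.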

A short description of test [5]: qHTS assay to identify small molecule agonists of the estrogen receptor beta (ER-beta) signaling pathway - cell viability counter screen (AID 1259380). Further: nearly all actives have a fitted effect of over 30% in size. Summed up: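 Cytotoxicity is measured in parallel with the reporter screen: after 16 hr compound exposure at 37C and a 2 hr LiveBLAzer step, CellTiter-Glo is added to the same ER-beta-UAS-bla HEK293T wells and luminescence read after 30 min.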

Test [6] in a line: qHTS assay to identify small molecule antagonists of the estrogen receptor beta (ER-beta) signaling pathway - cell viability counter screen (AID 1259382). Further: series mostly up to about 92 µM; nearly all actives have a fitted effect of over 55% in size. The essentials: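 Cytotoxicity counter screen multiplexed with the beta-lactamase antagonist assay: GripTite HEK293T ER-beta-bla cells were treated 16 hr with test chemicals in the presence of 1nM 17-beta-estradiol, and viability was measured by CellTiter-Glo.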

In test [7] the target is Estrogen receptor (Homo sapiens) (UniProt P03372). The test is described as follows: qHTS assay to identify small molecule agonists of the estrogen receptor alpha (ER-alpha) signaling pathway in the presence of an antagonist (AID 1259383; calls by dose curve; further: top concentration of the series differs between compounds; nearly all actives have a fitted effect of over 15% in size). The essentials:
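Agonist-mode confirmation in the presence of the ER antagonist ICI-182,780 at 10.0nM final. Breast-derived VM7Luc4E2 reporter cells were exposed to compounds for 22hr, and ERE-driven luciferase was quantified by luminescence.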

A short description of test [8]: qHTS assay to identify small molecule agonists or antagonists of the thyroid stimulating hormone receptor (TSHR) signaling pathway - wild type cell line counter screen (AID 1259384; calls by dose curve). Summed up:
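Wild-type Hek293 cells, 800/well, 18 h at 37C, then compound with Ro20-1724 for 30 min RT. cAMP by HTRF (cAMP-d2/anti-cAMP cryptate), 1 h RT, fluorescence read. 15 concentrations, triplicates.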

The target of test [9] is Thyrotropin receptor (Homo sapiens) (UniProt P16473). In words: qHTS assay to identify small molecule antagonists of the thyroid stimulating hormone receptor (TSHR) signaling pathway (AID 1259385; calls by dose curve; further: nearly all actives have a fitted effect of over 20% in size). The essentials: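 TSHR-HEK293 cells (800/well) plated 18 h, then compounds with Ro20-1724 and TSH at 1.5 ng/mL final, 30 min at room temperature. cAMP quantified by HTRF (cAMP-d2/anti-cAMP-cryptate, 1 h); 15 concentrations in triplicate.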
Thyrotropin receptor (Homo sapiens), sequence (P16473 whole entry, looked up): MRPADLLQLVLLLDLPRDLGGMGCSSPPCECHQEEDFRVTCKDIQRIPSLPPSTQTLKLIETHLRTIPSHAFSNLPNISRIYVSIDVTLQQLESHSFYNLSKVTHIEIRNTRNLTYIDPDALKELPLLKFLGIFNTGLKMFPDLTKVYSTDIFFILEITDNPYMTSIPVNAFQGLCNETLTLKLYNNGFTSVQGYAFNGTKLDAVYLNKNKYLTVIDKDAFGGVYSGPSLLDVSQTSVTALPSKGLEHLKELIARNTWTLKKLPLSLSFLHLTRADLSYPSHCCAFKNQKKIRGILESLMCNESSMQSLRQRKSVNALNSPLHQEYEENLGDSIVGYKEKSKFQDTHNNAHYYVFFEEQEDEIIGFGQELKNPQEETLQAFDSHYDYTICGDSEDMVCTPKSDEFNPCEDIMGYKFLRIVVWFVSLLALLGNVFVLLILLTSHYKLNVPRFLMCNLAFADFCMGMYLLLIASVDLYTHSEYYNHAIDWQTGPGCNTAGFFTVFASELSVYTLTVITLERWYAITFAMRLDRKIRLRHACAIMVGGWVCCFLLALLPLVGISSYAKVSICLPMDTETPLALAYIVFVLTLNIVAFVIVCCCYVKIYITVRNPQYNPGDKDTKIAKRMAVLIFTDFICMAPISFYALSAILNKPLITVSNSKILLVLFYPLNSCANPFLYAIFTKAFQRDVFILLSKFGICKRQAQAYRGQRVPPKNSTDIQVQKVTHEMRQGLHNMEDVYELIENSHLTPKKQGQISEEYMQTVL

Test [10] is described as follows: qHTS assay to identify small molecule agonists of the estrogen receptor alpha (ER-alpha) signaling pathway in the presence of an antagonist - cell viability counter screen (AID 1259386).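 Further: series mostly up to about 92 µM; cells exposed to compounds for 22 h at 37 °C before the viability read; nearly all actives have a fitted effect of over 30% in size.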 Summed up: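 Cytotoxicity was measured in parallel with the ERE-luciferase agonist screen, in the same wells. The cells were VM7Luc4E2, which endogenously express ER-alpha, and treatment was with compounds plus 10.0nM ICI-182,780 for 22hr.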

Test [11] has as its target Progesterone receptor (Homo sapiens) (UniProt P06401). The test is described as follows: qHTS assay to identify small molecule agonists of the progesterone receptor (PR) signaling pathway (AID 1346784; calls by dose curve; further: nearly all actives have a fitted effect of over 30% in size; further: potency means the concentration at half of the fitted maximal effect). Summed up:
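PR-UAS-bla HEK 293T cells (beta-lactamase reporter under UAS) in 2% charcoal-stripped FBS, dosed with 23 nL compound after 6 hr, incubated 16hr at 37C. LiveBLAzer B/G FRET substrate added, fluorescence read after 2 hours.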

The target is the same in test [12]. In words: qHTS assay to identify small molecule antagonists of the progesterone receptor (PR) signaling pathway (AID 1346795; active means well fitted inhibition curve with a large enough effect in the signal ratio in the repeat runs, not every such curve was filed as active; the % refers to the signal ratio). Summed up:
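PR-UAS-bla HEK293T cells with beta-lactamase reporter under UAS control, in 2% charcoal-stripped FBS, treated with compounds plus 1 nM promegestone (R5020, final) for 16 hr at 37C. Read-out: FRET beta-lactamase substrate fluorescence after 2 hr at room temperature.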

The nature of test [13]: qHTS assay to identify small molecule antagonists of the progesterone receptor (PR) signaling pathway - cell viability counter screen (AID 1346798). Further: series mostly up to about 92 µM; nearly all actives have a fitted effect of over 50% in size. The essentials:
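PR-UAS-bla HEK293T cells, 3,000/well in 2% charcoal-stripped FBS medium, dosed with compounds plus R5020 agonist and incubated 16 h at 37C. Viability then measured in the same wells by CellTiter-Glo luminescence after 30 min at RT.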

The nature of test [14]: qHTS assay to identify small molecule agonists of the progesterone receptor (PR) signaling pathway - cell viability counter screen (AID 1346799; calls by dose curve; further: nearly all actives have a fitted effect of over 45% in size). Summed up: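 Counter screen in the PR-UAS-bla HEK293T wells (2% charcoal-stripped FBS, 16 h compound exposure at 37 C) after the bla read. CellTiter-Glo added, 30 min at room temperature, luminescence read as cell viability.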

Test [15] in a line: qHTS assay to identify small molecule antagonists of the TGF-beta/Smad signaling pathway - cell viability counter screen (AID 1346824). Further: nearly all actives have a fitted effect of over 50% in size. Summed up:
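SBE-bla HEK 293T cells, incubated overnight, then compound plus 0.25 ng/mL TGF-beta1 (stock added) for 5 hr at 37 C. Viability was read in the same wells by CellTiter-Glo luminescence after 30 min at room temperature.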

Test [16] is described as follows: qHTS assay to identify small molecule agonists of the TGF-beta/Smad signaling pathway - cell viability counter screen (AID 1346829). Further: top concentration of the series differs between compounds; nearly all actives have a fitted effect of over 45% in size. Summed up:
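Compound-treated SBE-bla HEK 293T cells (5 hr, 37 C) were assessed for viability with CellTiter-Glo in parallel with the reporter read.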

Test [17] in a line: qHTS assay to identify small molecule agonists of the TGF-beta/Smad signaling pathway (AID 1346859; active means well fitted activation curve with a large enough effect in the signal ratio in the repeat runs, not every such curve was filed as active; the % refers to the signal ratio; further: series mostly up to about 77 µM). Summed up: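 SBE-bla HEK293T cells plated overnight, then compound exposure for 5 h at 37 C. Beta-lactamase reporter read with LiveBLAzer B/G FRET substrate after 2 h at room temperature, fluorescence at 405 nm excitation, 460/530 nm emission.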
For test [18], the target named is Thyrotropin-releasing hormone receptor (Homo sapiens) (UniProt P34981). In words: qHTS assay to identify small molecule antagonists of the thyrotropin-releasing hormone receptor (TRHR) signaling pathway (AID 1346877; active means well fitted inhibition curve with a large enough effect in the repeat runs, not every such curve was filed as active; further: series mostly up to about 51 µM). Summed up:
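Antagonism is measured as suppression of the calcium response to 1 nM TRH in TRHR-HEK293 cells that have been dye-loaded for 2 h at 37 °C after overnight plating. Each compound is tested at 15 concentrations in triplicate.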

For test [19], the target named is Androgen receptor (Homo sapiens) (UniProt P10275). In words: qHTS assay to identify small molecule agonists of the androgen receptor (AR) signaling pathway in the presence of an antagonist (AID 1259381; calls by dose curve; further: nearly all actives have a fitted effect of over 15% in size). The essentials:
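Agonist-mode confirmation screen: human MDA-kb2 cells stably expressing luciferase under an MMTV promoter bearing AR and GR response elements, co-treated with 3.0uM nilutamide (final). Luminescence measured after 16hr compound incubation.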

Test [20] in a line: qHTS assay to identify small molecule antagonists of the sonic hedgehog signaling (Shh) pathway (AID 1259369; calls by dose curve; further: nearly all actives have a fitted effect of over 45% in size). The essentials:
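Cells are plated and held 4hr at 37 C, compounds (DMSO) are pinned in, conditioned medium is added to stimulate the pathway, and after 24hr luciferase reagent is added for 30min before luminescence is read.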

Records with an inconclusive call do not appear. The source made the active and inactive calls. Unless noted, the call rests on the fitted dose curve; in most records, active means well fitted curve in the direction sought with a large enough effect in the repeat runs; inconclusive means weak or mixed curves; inactive means no such curve, though single readings can be large; an effect the other way counts as inactive or inconclusive.

Progesterone receptor (Homo sapiens), sequence (P06401 whole entry, looked up): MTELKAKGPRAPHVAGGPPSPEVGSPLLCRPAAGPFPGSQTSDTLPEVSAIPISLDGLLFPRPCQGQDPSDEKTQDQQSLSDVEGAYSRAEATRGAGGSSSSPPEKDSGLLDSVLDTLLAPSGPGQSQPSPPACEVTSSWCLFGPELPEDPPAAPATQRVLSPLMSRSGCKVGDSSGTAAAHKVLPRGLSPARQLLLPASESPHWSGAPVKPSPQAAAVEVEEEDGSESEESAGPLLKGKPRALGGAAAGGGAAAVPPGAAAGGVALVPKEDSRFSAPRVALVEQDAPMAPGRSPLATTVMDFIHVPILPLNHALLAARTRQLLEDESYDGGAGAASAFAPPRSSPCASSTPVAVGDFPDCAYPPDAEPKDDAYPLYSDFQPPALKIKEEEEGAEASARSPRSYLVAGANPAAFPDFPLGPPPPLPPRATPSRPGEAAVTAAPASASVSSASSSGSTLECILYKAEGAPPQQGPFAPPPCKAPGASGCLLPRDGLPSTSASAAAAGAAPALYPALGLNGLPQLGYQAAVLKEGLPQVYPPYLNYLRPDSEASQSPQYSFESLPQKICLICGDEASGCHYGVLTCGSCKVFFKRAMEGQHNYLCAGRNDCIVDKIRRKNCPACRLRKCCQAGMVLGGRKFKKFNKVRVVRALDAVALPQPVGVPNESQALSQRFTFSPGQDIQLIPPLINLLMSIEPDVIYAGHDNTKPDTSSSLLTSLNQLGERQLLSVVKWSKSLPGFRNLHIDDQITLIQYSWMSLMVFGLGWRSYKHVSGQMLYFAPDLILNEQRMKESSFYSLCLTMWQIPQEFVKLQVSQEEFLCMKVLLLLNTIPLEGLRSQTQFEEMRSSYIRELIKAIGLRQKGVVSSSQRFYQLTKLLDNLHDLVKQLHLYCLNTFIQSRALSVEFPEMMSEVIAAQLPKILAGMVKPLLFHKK
Thyrotropin-releasing hormone receptor (Homo sapiens), sequence (P34981 whole entry, looked up): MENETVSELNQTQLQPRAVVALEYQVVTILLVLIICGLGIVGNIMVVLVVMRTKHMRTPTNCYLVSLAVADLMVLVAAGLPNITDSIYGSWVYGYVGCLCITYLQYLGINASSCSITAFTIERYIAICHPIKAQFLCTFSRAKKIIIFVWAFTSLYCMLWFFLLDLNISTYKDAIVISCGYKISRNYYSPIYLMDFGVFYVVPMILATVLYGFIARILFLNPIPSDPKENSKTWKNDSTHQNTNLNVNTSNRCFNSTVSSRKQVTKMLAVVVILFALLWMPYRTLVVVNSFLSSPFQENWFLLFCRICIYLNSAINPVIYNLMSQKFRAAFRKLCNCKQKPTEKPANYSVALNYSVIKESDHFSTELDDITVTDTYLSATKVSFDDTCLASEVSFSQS
Estrogen receptor (Homo sapiens), sequence (P03372 whole entry, looked up): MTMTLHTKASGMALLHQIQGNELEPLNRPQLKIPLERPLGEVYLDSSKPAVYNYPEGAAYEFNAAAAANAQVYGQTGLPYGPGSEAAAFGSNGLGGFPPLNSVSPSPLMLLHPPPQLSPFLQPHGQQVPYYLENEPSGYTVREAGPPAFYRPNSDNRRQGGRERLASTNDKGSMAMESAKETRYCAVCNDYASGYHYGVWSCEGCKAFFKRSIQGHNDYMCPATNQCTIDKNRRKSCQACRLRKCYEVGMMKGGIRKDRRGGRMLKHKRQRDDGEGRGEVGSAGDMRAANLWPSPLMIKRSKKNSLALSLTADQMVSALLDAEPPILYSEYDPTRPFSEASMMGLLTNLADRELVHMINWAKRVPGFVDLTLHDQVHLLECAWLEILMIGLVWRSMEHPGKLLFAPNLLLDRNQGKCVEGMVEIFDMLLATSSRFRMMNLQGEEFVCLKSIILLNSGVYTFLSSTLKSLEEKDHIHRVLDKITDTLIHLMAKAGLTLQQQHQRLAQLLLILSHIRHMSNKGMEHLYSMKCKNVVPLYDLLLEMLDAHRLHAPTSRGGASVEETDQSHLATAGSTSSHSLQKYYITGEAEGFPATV
Estrogen receptor beta (Homo sapiens), sequence (Q92731 whole entry, looked up): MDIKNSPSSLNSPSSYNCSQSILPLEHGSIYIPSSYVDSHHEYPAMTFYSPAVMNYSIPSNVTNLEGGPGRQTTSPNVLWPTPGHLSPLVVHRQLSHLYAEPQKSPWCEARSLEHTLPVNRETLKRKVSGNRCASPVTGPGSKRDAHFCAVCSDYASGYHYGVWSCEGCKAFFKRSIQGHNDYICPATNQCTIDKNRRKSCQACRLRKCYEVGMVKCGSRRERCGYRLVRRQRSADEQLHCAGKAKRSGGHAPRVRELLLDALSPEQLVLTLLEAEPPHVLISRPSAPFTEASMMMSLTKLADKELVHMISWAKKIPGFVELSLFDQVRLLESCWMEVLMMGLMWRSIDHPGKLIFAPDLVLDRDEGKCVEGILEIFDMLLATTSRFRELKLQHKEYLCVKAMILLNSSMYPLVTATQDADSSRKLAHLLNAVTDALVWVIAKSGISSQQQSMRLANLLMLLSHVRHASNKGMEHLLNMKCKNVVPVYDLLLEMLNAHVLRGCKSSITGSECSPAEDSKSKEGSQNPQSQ
Androgen receptor (Homo sapiens), sequence (P10275 whole entry, looked up): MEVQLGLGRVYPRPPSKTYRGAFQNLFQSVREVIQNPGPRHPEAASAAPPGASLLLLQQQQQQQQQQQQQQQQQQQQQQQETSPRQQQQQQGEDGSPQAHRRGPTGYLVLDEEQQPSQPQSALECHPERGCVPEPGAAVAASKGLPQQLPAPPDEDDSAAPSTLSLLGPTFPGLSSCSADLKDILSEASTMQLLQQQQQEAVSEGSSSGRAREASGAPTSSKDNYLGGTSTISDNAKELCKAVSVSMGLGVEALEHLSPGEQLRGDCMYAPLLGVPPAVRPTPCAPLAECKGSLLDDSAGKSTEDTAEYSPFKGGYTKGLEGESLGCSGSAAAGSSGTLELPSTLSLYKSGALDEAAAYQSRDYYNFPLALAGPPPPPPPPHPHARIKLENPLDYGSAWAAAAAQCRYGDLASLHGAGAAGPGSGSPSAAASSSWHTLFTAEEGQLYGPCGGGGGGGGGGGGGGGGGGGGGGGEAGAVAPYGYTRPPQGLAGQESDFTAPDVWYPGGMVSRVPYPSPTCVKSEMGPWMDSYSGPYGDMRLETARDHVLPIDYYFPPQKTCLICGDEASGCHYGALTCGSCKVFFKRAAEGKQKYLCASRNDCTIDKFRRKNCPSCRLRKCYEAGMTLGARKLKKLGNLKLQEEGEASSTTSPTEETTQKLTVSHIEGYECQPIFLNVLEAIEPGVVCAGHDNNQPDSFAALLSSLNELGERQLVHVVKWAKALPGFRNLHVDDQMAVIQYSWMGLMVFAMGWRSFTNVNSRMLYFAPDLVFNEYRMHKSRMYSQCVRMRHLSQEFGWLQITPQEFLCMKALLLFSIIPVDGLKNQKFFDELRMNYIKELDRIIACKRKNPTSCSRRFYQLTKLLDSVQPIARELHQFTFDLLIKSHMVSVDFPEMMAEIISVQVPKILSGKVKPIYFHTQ

For the compound `CC/C=C\CCOC(C)=O`, the compound was classed as inactive in [1], in [2], in test [3], in test [8], in test [16] and in test [17]. Also, the Potency result in test [4], in test [5], in test [6], in test [7], in [9] and in test [10] was “inactive” each time. Also, the Potency result in [11], in test [12], in test [13], in [14] and in test [15] was “inactive” in each case.

In the case of `CCC(C)C1CCCCC1=O` (stereo unspecified), the outcome in test [1], in test [2], in test [3], in test [8], in test [16] and in test [17] was inactive. Besides, the Potency entry in [4], in test [5], in test [6], in test [7], in [9] and in [10] was “inactive” each time. The Potency entry in test [13], in test [14] and in test [15] was “inactive” in each case.

Turning to `NC(=O)Nc1ccccc1`, the result in [1], in test [2], in test [3], in test [8] and in test [17] was inactive. Also, the Potency result in test [4], in test [5], in test [6], in test [7], in [9] and in [10] was “inactive” each time. Besides, the Potency entry in test [11], in test [12], in test [13], in test [14] and in [15] was “inactive” each time.

Consider `CC(C)c1cc2c(cc1S(=O)(=O)O)[C@@]1(C)CCC[C@@](C)(C(=O)O)[C@@H]1CC2`, for which the outcome in test [1], in test [2], in test [3], in test [8], in test [16] and in test [17] was inactive. For the same compound, the result in test [18] was inactive. The Potency entry in test [4], in test [5], in [6], in test [7], in [9] and in test [10] was “inactive” in each case. The Potency entry in test [11], in [12], in test [13], in [14] and in test [15] was “inactive” each time.

For `CC(C)NC(=O)NC(C)C`, the compound was classed as inactive in test [1], in test [2], in test [3], in [8], in [16] and in test [17]. Moreover, in test [18], the call was inactive. The Potency result in test [4], in test [5], in [19], in [6], in [7] and in test [9] was “inactive” each time. In addition, the Potency entry in [10], in test [11], in [12], in [13], in test [14] and in [15] was “inactive” each time.

For the compound `CCO[Si](CCC1CCC2OC2C1)(OCC)OCC` (stereo unspecified), the compound was classed as inactive in test [1], in test [2], in test [3], in test [8], in [17] and in test [18]. Also, the Potency result in test [4], in test [5], in test [6], in [7], in [9] and in [10] was “inactive” throughout. In addition, the Potency entry in test [11], in [12], in test [13], in test [14] and in test [15] was “inactive” throughout.

Regarding `CCCC(=O)O[C@]1(C(=O)CO)CC[C@H]2[C@@H]3CCC4=CC(=O)CC[C@]4(C)[C@H]3[C@@H](O)C[C@@]21C`, the call in test [1], in test [8], in test [16], in test [17] and in test [18] was inactive. Further, the Potency result in [20], in test [4], in test [5], in test [6], in [9] and in test [10] was “inactive” each time. The Potency result in test [12], in [13] and in test [15] was “inactive” throughout. In addition, the Potency in test [11] was 841 nM (active).

With `C[N+](C)(C)CCCCCC[N+](C)(C)C`, the call in [1], in test [16], in [17] and in test [18] was inactive. The Potency result in test [20], in test [4], in test [5], in test [6], in [10] and in test [11] was “inactive” in each case. Besides, the Potency result in test [12], in test [13], in test [14] and in test [15] was “inactive” each time.

These data come from PubChem BioAssay (Tox21).
